The text below walks through data of PubChem BioAssay AID751 (NMMLSC, 2007).

Among all 24,000 compounds or so, about 40 (0.2%) were called active. The entries come from a sample that favours actives as a whole. Values without a mark were called inactive.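 Rule for the calls: active = inhibition of disassembly above about 33% (limit read from the data); inconclusive = likely self-fluorescent, control bead median signal at least 40; inactive = the rest.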

The test system of this experiment is 26S proteasome (yeast, GFP-tagged, ATP-dependent disassembly). Nature of the experiment: inhibitors of ATP-driven 26S proteasome dissociation, primary screen, biochemical, bead-based flow cytometry, GFP-tagged proteasome (AID 751).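 Note: plate controls were ATP control with full disassembly for no effect and ATP-gamma-S intact proteasomes for full effect; higher percent means more bead fluorescence retained so stronger block of disassembly.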 As to conditions: anti-FLAG beads, active compounds read high, concentration not given here.
For `O=C(NCC(c1cccnc1)N1CCN(c2ccccc2)CC1)Oc1ccccc1` (stereo not given), the inhibition of disassembly is 44.6% (active).

On to `Cc1cccc(-n2c(C)nc3cc(C(=O)N4CCC5(CC4)OCCO5)ccc32)c1`, for which the inhibition of disassembly was 1.69%.

For `CCOC(=O)C1=C(C)OC(N)=C(C(=O)OC)C12C(=O)Nc1ccc(Br)cc12` (stereo not given), the inhibition of disassembly was -0.24%.

On to `CC(C)c1ccc(O)c(CN2CCN(c3ccccc3)CC2)c1`, for which the inhibition of disassembly was 0.72%.

With `COc1ccccc1N1CCN(C(CNC(=O)Oc2ccccc2)c2cccnc2)CC1` (stereo not given), the inhibition of disassembly was 19.4%.
